These results are taken from PubChem BioAssay (NCATS).

Each structure is given as a SMILES string. Unmarked numbers belong to inactive results. Inconclusive results are not listed. Activity calls are given as the source filed them. Unless noted, calls follow the shape of the dose curve; as a rule, active = well fitted curve in the direction sought with a large enough effect; inconclusive = small, poorly fitted or top-dose-only effect, or another doubt; inactive = no such curve, though single readings can be large; an effect the other way counts as inactive or inconclusive.

The nature of test [1]: Stat Signaling Pathway (AID 446; active = well fitted curve in either direction with a large enough effect, not every such curve was filed as active;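 also: ME-180 cervical cancer cells given 40 pM IL-6 alongside compound; SIE-controlled beta-lactamase reporter measured as 460/530 nm FRET emission ratio; % is scaled to controls: 0 for no effect and ±100 for the full control effect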). An outline of the steps: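 FRET read-out (405 nm excitation, 460/530 nm emission) of a beta-lactamase reporter under a STAT-inducible element in ME-180 cervical carcinoma cells. Cells with compound receive 40 pM IL-6 for 5 h. Values are normalised to AC90 stimulation and AC90 JAK-inhibitor controls.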
Test [2] concerns the target Cytochrome P450 2C9 (Homo sapiens) (UniProt P11712). The test can be described thus: qHTS Assay for Inhibitors and Substrates of Cytochrome P450 2C9 (AID 883). Also: nearly all actives have a fitted effect of over 60% in size. Also: potency is read from the fitted curve at half-maximal effect. In outline:
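Inhibition of CYP2C9 is scored as loss of luminescence, with 57uM sulphaphenazole defining 100% inhibition. Substrate Luciferin-H is used at 100uM, equal to its KM; enzyme at 10nM in 25mM KPO4, 60 min at 37C with NADPH regeneration.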

Test [3] in a line: qHTS profiling for inhibitors of Plasmodium falciparum proliferation (AID 504749).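 Also: 0% = DMSO vehicle and full inhibition = artemisinin control; nearly all actives have a fitted effect of over 60% in size.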 The following applies: P. falciparum in erythrocytes, SYBR Green DNA, 72 h, at 28.7 µM (top of the series). In outline:
(§1)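 SYBR Green fluorescence of parasite DNA, read after lysis and overnight dark incubation, measured growth over 72 h in erythrocyte culture at 0.3% parasitemia and 2.5% hematocrit. Data normalised to DMSO and 0.29 uM artemisinin, with plate-drift correction.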

Another test deals with AS120. The test is described as above. The following applies: P. falciparum in erythrocytes, SYBR Green DNA, 72 h; series mostly up to 28.7 µM. An outline of the steps: as §1
The test system of the next test is CP203. The description is as above. The following applies: P. falciparum in erythrocytes, SYBR Green DNA, 72 h; series mostly up to 28.7 µM. An outline of the steps: as §1
The subject of another test is CP291. The test is described as above. The following applies: P. falciparum in erythrocytes, SYBR Green DNA, 72 h; series mostly up to 28.7 µM. In outline: as §1
A further test deals with DFO2036. The description is as above. The following applies: P. falciparum in erythrocytes, SYBR Green DNA, 72 h; series mostly up to 28.7 µM. In outline: as §1
Test [4] addresses Guanine nucleotide-binding protein G(i) subunit alpha-1 (Homo sapiens) (UniProt P63096). Description: qHTS Assay for Inhibitors of RGS12 GoLoco Motif Activity (Green Fluorophore) (AID 879).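 Also: 0% = labeled peptide with Gαi1 and full inhibition = labeled peptide alone without protein; negative values mean loss of peptide binding seen as reduced polarization.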 In outline:
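A drop in FITC polarization marked displacement of the FITC-tagged RGS12 GoLoco peptide (10 nM) from Gαi1 (50 nM). Compounds were incubated 10 min at room temperature in Tris pH 7.5 buffer containing 150 mM NaCl, 0.1 mM GDP and 0.05% NP40; unlabeled peptide titration served as control.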

The target in test [5] is Cytochrome P450 2C19 (Homo sapiens) (UniProt P33261). Description: qHTS Assay for Inhibitors and Substrates of Cytochrome P450 2C19 (AID 899). Also: nearly all actives have a fitted effect of over 60% in size. Also: potency is read from the fitted curve at half-maximal effect. As to activity, negative = inhibition: % is scaled to controls: 0 for no effect and ±100 for the full control effect. In outline: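 5nM enzyme + 10uM Luciferin-H EGE (=KM), 50mM KPO4; cpd pin-transferred, 10 min 37C; NADPH regen, 60 min 37C; stopped w/ luciferin detection reagent, 20 min; luminescence. Normalized to 57uM ketoconazole (AC100).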
A short description of test [6]: qHTS Assay for Identification of Small Molecule Agonists for Thrombopoietin (TPO) Signaling Pathway (AID 917). Also: % is scaled to controls: 0 for no effect and ±100 for the full control effect. In outline:
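Luciferase reporter (Glycoprotein IIb promoter) in IL-3-deprived Ba/F3 cells carrying human TPO receptor; compounds co-added with 26 pM TPO, incubated 24 h, 37 C. Steadylite luminescence measured after 10 min.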

Test [7] addresses Muscarinic acetylcholine receptor M1 (Rattus norvegicus) (UniProt P08482). Description: qHTS Assay for Antagonists of Acetylcholine Muscarinic M1 Receptor: Measurement of IP-One Response (AID 944). Also: nearly all actives have a fitted effect of over 75% in size. Also: potency is read from the fitted curve at half-maximal effect. An outline of the steps: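 IP1 accumulation measured via TR-FRET between d2-IP1 and Eu-cryptate anti-IP1 antibody after carbachol (200 nM, EC80) stimulation for 30 min; rat M1-transfected CHO cells received compound 10 min before agonist.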

Test [8] concerns the target Pyruvate kinase (Leishmania mexicana) (UniProt Q27686). The test can be described thus: qHTS Validation Assay for Inhibitors of Leishmania Mexicana Pyruvate Kinase (AID 945).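 Also: 0% = DMSO only neutral control wells.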 In outline: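 The enzyme is a highly purified E451W mutant of LmPYK used at 0.2 nM. It converts 0.5 mM PEP and 0.1 mM ADP over 1 h at room temperature; product ATP is quantified by luciferase luminescence relative to DMSO controls.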

The target in test [9] is Pyruvate kinase PKM (Homo sapiens) (UniProt P14618). Description: qHTS Assay for Activators of Human Muscle Pyruvate Kinase (AID 954; active = well fitted curve in the direction sought with a large enough effect, not every such curve was filed as active;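 also: 0% = uninhibited enzyme and -100% = no enzyme or full thiadiazolimine inhibition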). An outline of the steps: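 ATP production by PKM2 detected via luciferase luminescence after 1 h room-temperature reaction (0.1 nM enzyme, PEP at Km 0.5 mM, ADP 0.1 mM, pH 7.2 imidazole buffer). Inhibition scaled to no-enzyme control; activation referenced to 0.3 nM enzyme wells.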

The target of test [10] is Alpha-galactosidase (Coffea arabica) (UniProt Q42656). The test can be described thus: Counterscreen for Glucocerebrosidase Inhibitors: qHTS Assay for Coffee Bean alpha-Galactosidase at pH 4.5 (AID 957).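 Also: plate controls were enzyme alone for no effect and no enzyme for full effect.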 An outline of the steps:
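Fluorogenic qHTS at pH 4.5 (citrate buffer with Tween-20): 2 nM enzyme, 80 uM 4-MU-alpha-galactoside substrate, compound titrated 0.7 nM to 77 uM, 20 min room temperature. Glycine/NaOH stop; 4-MU read Ex 365/Em 440; Hill-equation AC50 against no-enzyme and enzyme controls.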

Test [11] concerns the target Alpha-galactosidase A (Homo sapiens) (UniProt P06280). Description: Counterscreen for Glucocerebrosidase Inhibitors: qHTS Assay for Human alpha-Galactosidase at pH 4.5 (AID 992). Also: 0% is about no effect. In outline: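 Fluorogenic 1536-well qHTS at pH 4.5 (citrate, Tween-20): 2 nM enzyme, 80 uM 4-MU-alpha-galactoside, 20 min room temperature, NaOH/glycine stop. Titration 0.7 nM to 77 uM, data normalized to no-enzyme and full-activity controls, Hill-fitted AC50.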

Test [12] addresses alpha-glucosidase (Oryza sativa, rice) (UniProt Q653V4). Description: Counterscreen for Glucocerebrosidase Inhibitors: qHTS Assay for Rice alpha-Glucosidase at pH 5.0 (AID 997).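 Also: 0% = full activity with enzyme and -100% = basal without enzyme.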 In outline: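 Endpoint fluorogenic assay at pH 5.0: compounds (0.7 nM to 77 uM) titrated against 4 nM rice enzyme and 400 uM 4-MU-alpha-glucoside for 20 min at room temperature; NaOH/glycine stop, read ex 365/em 440 nm, Hill-fitted AC50.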

Test [13] concerns the target Alpha-galactosidase (Coffea arabica) (UniProt Q42656). Description: Counterscreen for Glucocerebrosidase Inhibitors: qHTS Assay for Coffee Bean alpha-Galactosidase at pH 5.9 (AID 998).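 Also: plate controls were uninhibited enzyme for no effect and no-enzyme basal signal for full effect.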 In outline:
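Fluorogenic 4-MU substrate hydrolysis, 80 uM substrate and 2 nM coffee bean alpha-galactosidase, pH 5.9 citrate buffer, 20 min at room temperature, then NaOH/glycine stop. Titration 0.7 nM–77 uM, normalized to no-enzyme and enzyme controls, AC50 via Hill equation.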

Test [14] in a line: qHTS Assay for Identification of Small Molecule Agonists for Hypoxia Response Element Signaling Pathway (AID 914; active = well fitted activation curve with a large enough effect in the signal ratio, with a control signal flat, not every such curve was filed as active; the % refers to the signal ratio; also: % of control where 0% means no effect). The conditions noted are these: ME-180 (cervical carcinoma) HRE-bla reporter, beta-lactamase ratio, CoCl2, 17 h; activation: hits give high values. In outline: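 Cells were plated overnight, pin-dosed with compound in a titration series, co-stimulated with EC50 CoCl2 and incubated 17 hours at 37 degrees Celsius. CCF4 substrate was then loaded, and AC50 values came from the 460nm/530nm ratio.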

Test [15] deals with Muscarinic acetylcholine receptor M1 (Rattus norvegicus) (UniProt P08482). The test can be described thus: qHTS Assay for Antagonists of Acetylcholine Muscarinic M1 Receptor: Kinetic Measurement of Intracellular Calcium Response (AID 943).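 Also: Fluo-4 calcium signal as peak divided by basal fluorescence over 4 min; nearly all actives have a fitted effect of over 75% in size.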 An outline of the steps:
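Antagonism measured as reduction of carbachol-evoked (EC80, 100 nM final) calcium flux in rat M1-CHO cells after 10 min compound exposure. Fluo-4 signal read kinetically; ratio of maximal to basal fluorescence.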

Test [16] is described as follows: Confirmation and Secondary Assay for Modulators of Hemoglobin Beta Chain Splicing at IVS2 705 locus (AID 930).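 Also: HeLa cells stably expressing the EGFP-705 splicing reporter; GFP fluorescence per well restored by corrected splicing of the IVS2-705 intron in EGFP; % of control where 0% means no effect.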 In outline: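 Splice-correction reporter: EGFP cDNA split by beta-globin intron 2 bearing the 705 mutation, stably in HeLa. Compound incubation 2 days, 37C; fluorescent objects 5-250 µm summed per well.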

Pyruvate kinase PKM (Homo sapiens), sequence (P14618 whole entry, looked up): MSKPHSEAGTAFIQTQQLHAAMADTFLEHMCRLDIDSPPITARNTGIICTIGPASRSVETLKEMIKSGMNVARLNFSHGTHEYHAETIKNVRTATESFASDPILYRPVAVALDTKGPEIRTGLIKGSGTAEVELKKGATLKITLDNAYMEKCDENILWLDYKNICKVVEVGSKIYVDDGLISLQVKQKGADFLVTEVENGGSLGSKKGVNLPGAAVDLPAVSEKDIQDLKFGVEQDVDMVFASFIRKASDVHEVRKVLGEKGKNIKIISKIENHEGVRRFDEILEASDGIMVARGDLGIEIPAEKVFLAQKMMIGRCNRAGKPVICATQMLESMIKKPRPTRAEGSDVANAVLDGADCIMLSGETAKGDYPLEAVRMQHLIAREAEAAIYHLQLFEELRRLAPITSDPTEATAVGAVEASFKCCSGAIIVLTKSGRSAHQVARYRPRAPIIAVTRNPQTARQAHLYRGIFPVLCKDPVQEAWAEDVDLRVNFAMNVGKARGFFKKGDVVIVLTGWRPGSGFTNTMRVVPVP
Guanine nucleotide-binding protein G(i) subunit alpha-1 (Homo sapiens), sequence (P63096 whole entry, looked up): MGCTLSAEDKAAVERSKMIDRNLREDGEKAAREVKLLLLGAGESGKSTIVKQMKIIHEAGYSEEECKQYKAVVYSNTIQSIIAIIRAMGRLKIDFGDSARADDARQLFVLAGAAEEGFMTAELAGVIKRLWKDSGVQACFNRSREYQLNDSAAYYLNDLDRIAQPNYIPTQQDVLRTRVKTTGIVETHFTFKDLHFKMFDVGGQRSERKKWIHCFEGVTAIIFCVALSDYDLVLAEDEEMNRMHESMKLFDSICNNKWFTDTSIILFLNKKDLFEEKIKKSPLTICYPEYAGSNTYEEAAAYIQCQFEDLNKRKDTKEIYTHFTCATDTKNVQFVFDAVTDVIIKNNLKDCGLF
Muscarinic acetylcholine receptor M1 (Rattus norvegicus), sequence (P08482 whole entry, looked up): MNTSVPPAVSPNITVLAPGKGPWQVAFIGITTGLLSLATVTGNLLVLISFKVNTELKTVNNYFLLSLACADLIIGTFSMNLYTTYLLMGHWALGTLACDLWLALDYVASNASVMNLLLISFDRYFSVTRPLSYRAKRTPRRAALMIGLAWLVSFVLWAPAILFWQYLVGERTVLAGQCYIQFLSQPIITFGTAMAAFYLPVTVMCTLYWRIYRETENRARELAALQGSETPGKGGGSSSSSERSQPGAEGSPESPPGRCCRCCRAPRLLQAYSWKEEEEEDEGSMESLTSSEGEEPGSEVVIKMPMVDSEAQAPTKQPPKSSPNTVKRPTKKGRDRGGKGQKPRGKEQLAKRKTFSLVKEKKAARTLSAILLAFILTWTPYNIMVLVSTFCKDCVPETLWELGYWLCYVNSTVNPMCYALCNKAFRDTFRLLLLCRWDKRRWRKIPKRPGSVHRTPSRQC
Cytochrome P450 2C19 (Homo sapiens), sequence (P33261 whole entry, looked up): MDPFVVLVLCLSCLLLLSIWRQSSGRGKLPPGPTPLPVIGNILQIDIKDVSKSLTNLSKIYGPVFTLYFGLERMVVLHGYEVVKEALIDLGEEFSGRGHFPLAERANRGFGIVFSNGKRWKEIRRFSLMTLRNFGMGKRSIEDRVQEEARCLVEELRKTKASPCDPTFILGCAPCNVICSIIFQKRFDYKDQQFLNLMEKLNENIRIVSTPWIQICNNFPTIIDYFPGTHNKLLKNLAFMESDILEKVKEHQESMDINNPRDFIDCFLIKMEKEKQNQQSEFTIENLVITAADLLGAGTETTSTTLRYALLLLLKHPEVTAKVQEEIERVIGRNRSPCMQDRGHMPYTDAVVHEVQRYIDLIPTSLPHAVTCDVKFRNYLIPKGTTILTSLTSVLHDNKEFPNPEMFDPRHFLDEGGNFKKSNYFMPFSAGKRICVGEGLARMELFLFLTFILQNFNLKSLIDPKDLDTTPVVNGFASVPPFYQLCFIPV
Cytochrome P450 2C9 (Homo sapiens), sequence (P11712 whole entry, looked up): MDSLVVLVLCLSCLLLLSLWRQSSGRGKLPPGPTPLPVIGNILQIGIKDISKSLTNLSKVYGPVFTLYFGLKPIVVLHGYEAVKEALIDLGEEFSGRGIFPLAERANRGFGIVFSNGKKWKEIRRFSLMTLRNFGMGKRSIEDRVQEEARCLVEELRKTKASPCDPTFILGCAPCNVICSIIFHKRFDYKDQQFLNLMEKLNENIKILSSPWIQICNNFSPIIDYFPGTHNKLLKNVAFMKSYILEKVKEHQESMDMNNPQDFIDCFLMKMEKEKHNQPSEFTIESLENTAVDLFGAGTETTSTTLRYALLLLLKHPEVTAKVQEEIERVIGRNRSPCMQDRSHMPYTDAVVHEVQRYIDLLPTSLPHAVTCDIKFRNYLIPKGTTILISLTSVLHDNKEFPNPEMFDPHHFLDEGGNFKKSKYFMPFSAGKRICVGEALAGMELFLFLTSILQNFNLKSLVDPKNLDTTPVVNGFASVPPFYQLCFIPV
Alpha-galactosidase (Coffea arabica), sequence (Q42656 whole entry, looked up): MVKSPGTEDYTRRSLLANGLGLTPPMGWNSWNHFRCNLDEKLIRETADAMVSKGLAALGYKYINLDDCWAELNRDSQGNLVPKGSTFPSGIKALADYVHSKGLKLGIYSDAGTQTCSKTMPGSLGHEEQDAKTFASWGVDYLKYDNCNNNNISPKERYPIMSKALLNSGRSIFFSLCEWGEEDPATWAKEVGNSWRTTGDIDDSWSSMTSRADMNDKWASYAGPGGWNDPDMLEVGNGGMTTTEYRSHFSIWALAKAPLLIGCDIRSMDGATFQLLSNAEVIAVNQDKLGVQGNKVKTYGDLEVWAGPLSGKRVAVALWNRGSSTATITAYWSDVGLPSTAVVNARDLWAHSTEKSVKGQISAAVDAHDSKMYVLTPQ
Alpha-galactosidase A (Homo sapiens), sequence (P06280 whole entry, looked up): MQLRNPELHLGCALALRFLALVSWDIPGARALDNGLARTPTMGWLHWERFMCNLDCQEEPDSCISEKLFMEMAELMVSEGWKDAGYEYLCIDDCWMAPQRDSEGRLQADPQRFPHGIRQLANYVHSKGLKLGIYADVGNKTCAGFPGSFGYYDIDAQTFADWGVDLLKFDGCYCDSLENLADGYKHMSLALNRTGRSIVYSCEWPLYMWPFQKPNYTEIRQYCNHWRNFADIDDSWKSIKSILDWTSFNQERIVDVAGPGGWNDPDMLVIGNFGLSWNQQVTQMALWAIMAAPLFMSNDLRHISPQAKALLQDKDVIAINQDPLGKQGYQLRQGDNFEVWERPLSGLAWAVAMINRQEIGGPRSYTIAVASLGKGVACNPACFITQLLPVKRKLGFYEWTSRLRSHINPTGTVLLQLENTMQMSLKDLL
Pyruvate kinase (Leishmania mexicana), sequence (Q27686 2-499 E452W): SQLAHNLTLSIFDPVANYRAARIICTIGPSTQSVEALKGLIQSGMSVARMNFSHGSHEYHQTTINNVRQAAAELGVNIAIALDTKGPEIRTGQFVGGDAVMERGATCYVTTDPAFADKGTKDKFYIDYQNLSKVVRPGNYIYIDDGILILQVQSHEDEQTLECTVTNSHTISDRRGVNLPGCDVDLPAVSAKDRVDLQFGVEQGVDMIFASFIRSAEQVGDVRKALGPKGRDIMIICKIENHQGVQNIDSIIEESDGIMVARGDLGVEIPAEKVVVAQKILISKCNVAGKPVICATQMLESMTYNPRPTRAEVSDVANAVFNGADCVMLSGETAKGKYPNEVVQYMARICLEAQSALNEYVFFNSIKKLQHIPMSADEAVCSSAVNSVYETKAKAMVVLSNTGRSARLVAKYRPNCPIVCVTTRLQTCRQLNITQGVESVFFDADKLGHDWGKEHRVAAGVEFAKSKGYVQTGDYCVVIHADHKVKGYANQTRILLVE

For the molecule `O[C@H]1CCCC[C@H]1N1CCC(c2ccccc2)CC1`, the outcome in test [1] was inactive.

`CC(C)n1cnc2c(C(=O)N[C@H]3CN4CCC3CC4)cc(Cl)cc21`: in [2], the Potency was 0.398 µM (active).

Consider `C=CCN1CC[C@]23c4c5ccc(O)c4O[C@@H]2C(=O)CC[C@]3(O)[C@H]1C5`, for which the molecule was classed as inactive in test [1].

Regarding `CCN1C[C@]2(COC)[C@H](O)C[C@H](OC)[C@]34C1C([C@H](OC)[C@H]23)[C@]1(OC(C)=O)C2[C@@H](OC(=O)c3ccccc3)C(O)(C[C@H]24)[C@@H](OC)[C@@H]1O`, the figures for the activity, negative = inhibition in test [3] (parasite line A) and in test [3] (parasite line B) were -2.64% and -26.7%, respectively. In addition, the Potency entry with AS120, with CP203, with CP291 and in the test with DFO2036 was “inactive” throughout.

`C[C@@H](N)Cn1ccc2cc(F)c(Cl)cc21`: in test [2], the Potency was 3.98 µM (active).

Turning to `C[C@@H](Cc1ccc(OCC(=O)O)cc1)NC[C@H](O)c1cccc(Cl)c1`, the molecule was classed as inactive in test [1], in [4], in [6], in test [8], in [9] and in test [10]. The molecule was called inactive in test [11], in test [12] and in test [13]. The Potency is 6.31 µM (active) in [2], 5.01 µM (active) in [5] and 14.1 µM (active) in test [7].

`c1ccc2c3c([nH]c2c1)CNCC3`: in [1], the result was inactive.

Take `CP(=O)(O)CCCN`: the molecule was classed as inactive in test [1], in test [4], in [8], in [9], in [11] and in test [12]. The call in test [13] was inactive. The activation in test [14] is 7.54%. The Potency entry in [15] is “inactive”.

On to `CN1C(=O)CCS(=O)(=O)[C@H]1c1ccc(Cl)cc1`, for which the call in test [1], in [4], in test [6], in test [16], in [8] and in test [9] was inactive. Further, the molecule was classed as inactive in test [10], in [11], in [12] and in [13]. Besides, the Potency result in test [2], in [5], in [15] and in test [7] was “inactive” in each case.

`N[C@@H](CCP(=O)(O)O)C(=O)O`: the activity, negative = inhibition in [1] was 11.7% [at 7.69 µM].

As to `CNCCc1c[nH]c2ccccc12`, in test [1], the call was inactive. The activation in [14] is -14%.

Take `COc1ccc(C[C@H]2NC[C@H](O)[C@@H]2OC(C)=O)cc1`: in test [5], the Potency was 3.16 µM (active).

`C/C(=C\C=C/[C@@H](C)C(=O)O)[C@H]1CN[C@H](C(=O)O)[C@@H]1CC(=O)O`: the Potency result in test [5] is “inactive”.

For `O=C(Cc1ccc(Cl)c(Cl)c1)N1CCCC[C@H]1CN1CCCC1`, the molecule was classed as inactive in test [1], in test [4], in [6], in test [8], in test [9] and in test [10]. Also, the call in test [11] and in [12] was inactive. In addition, the Potency in test [5] was 6.31 µM (active).

In the case of `N[C@H](Cc1o[nH]c(=O)c1Cl)C(=O)O`, the Potency in [5] was 1.26 µM (active).
